Measured values published in the supplement of paper PMC7366291.
Counter-ions that a name gives are not always drawn. ± gives the standard deviation or the standard deviation of the averaged measurements.

How the values were obtained:
Conditions in all cases: 25 µM; exposure: 24-48 hpf
[1] = system: Danio rerio Tg(wt1b:EGFP) embryo, pronephros; assay: glomerular separation, fold change vs DMSO control; higher = glomeruli further apart (abnormal)
Procedure, shortened: (§1)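 Using a Fiji macro, distances and angles were calculated from 16 reference points set by hand on maximum projections of pronephroi imaged dorsally (470 nm, 10 z-slices) in agarose-filled 96-well plates. The dechorionated Tg(wt1b:EGFP) zebrafish embryos had received 25 μM compound in 0.5% DMSO in HEPES-buffered E3 with 0.003% PTU from 24 to 48 hpf at 28.5°C. Values more than 2 SD from a feature's mean were excluded. Each feature appears as a fold change over the mean of DMSO-treated embryos from the same day.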

[2] = system: Danio rerio Tg(wt1b:EGFP) embryo, pronephros; assay: glomerular width (mean of left and right), fold change vs DMSO control; higher = wider glomerulus
Procedure, shortened: as §1

[3] = system: Danio rerio Tg(wt1b:EGFP) embryo, pronephros; assay: fraction of imaged embryos annotated as normal kidney; higher = less nephrotoxic; extreme values may be limits of the assay
Procedure, shortened: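 Dechorionated Tg(wt1b:EGFP) zebrafish embryos were incubated with 25 μM compound in 0.5% DMSO, 5 mM HEPES-buffered E3 and 0.003% PTU from 24 to 48 hpf at 28.5°C. Pronephroi were then imaged by widefield fluorescence, and the fraction of embryos per treatment assigned by hand to the normal-kidney category is given.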

[4] = system: Danio rerio Tg(wt1b:EGFP) embryo, pronephros; assay: pronephric angle neck segment to proximal convoluted tubule (mean of left and right), fold change vs DMSO control; higher = larger pronephric angle
Procedure, shortened: as §1

SMILES: CC(C[N+](C)(C)C)OC(N)=O (stereo not given) [Bethanechol chloride]
- glomerular separation [1]: 0.946 ± 0.32
- glomerular width [2]: 1.023 ± 0.0027
- fraction of imaged embryos annotated as normal kidney [3]: 0.833
- pronephric angle neck segment [4]: 0.998 ± 0.024

SMILES: CNCCCN1c2ccccc2CCc2ccccc21 [Desipramine hydrochloride]
- glomerular separation [1]: 0.966 ± 0.26
- glomerular width [2]: 0.996 ± 0.032
- fraction of imaged embryos annotated as normal kidney [3]: 0.833
- pronephric angle neck segment [4]: 1 ± 0.047

SMILES: Clc1ccc(C(Cn2ccnc2)OCc2c(Cl)cccc2Cl)c(Cl)c1 (stereo not given) [Isoconazole]
- glomerular separation [1]: 3.36 ± 1.9
- glomerular width [2]: 0.669 ± 0.052
- fraction of imaged embryos annotated as normal kidney [3]: 0.167
- pronephric angle neck segment [4]: 1.64 ± 0.076

SMILES: O=C1C(O)=C([C@H]2CC[C@H](c3ccc(Cl)cc3)CC2)C(=O)c2ccccc21 [Atovaquone]
- glomerular separation [1]: 1.05 ± 0.35
- glomerular width [2]: 0.992 ± 0.027
- fraction of imaged embryos annotated as normal kidney [3]: 0.917
- pronephric angle neck segment [4]: 0.959 ± 0.017

SMILES: C[C@]12CC[C@@H]3c4ccc(O)cc4CC[C@H]3[C@@H]1CC[C@@H]2O [Estradiol-17 beta]
- glomerular separation [1]: 3.16 ± 1.2
- glomerular width [2]: 0.812 ± 0.069
- fraction of imaged embryos annotated as normal kidney [3]: 0.167
- pronephric angle neck segment [4]: 1.29 ± 0.22

SMILES: COc1ccccc1N1CCN(CC(O)COc2cccc3ccccc23)CC1 (stereo not given) [Naftopidil dihydrochloride]
- glomerular separation [1]: 0.922 ± 0.42
- glomerular width [2]: 0.983 ± 0.024
- fraction of imaged embryos annotated as normal kidney [3]: 0.833
- pronephric angle neck segment [4]: 0.966 ± 0.034

SMILES: CC1(C)O[C@@H]2C[C@H]3[C@@H]4C[C@H](F)C5=CC(=O)C=C[C@]5(C)[C@@]4(F)[C@@H](O)C[C@]3(C)[C@]2(C(=O)CO)O1 [Fluocinolone acetonide]
- glomerular separation [1]: 1.23 ± 0.54
- glomerular width [2]: 1.26 ± 0.028
- fraction of imaged embryos annotated as normal kidney [3]: 0.0833
- pronephric angle neck segment [4]: 1.02 ± 0.065

SMILES: O=C1[C@H](CC[C@H](O)c2ccc(F)cc2)[C@@H](c2ccc(O)cc2)N1c1ccc(F)cc1 [Ezetimibe]
- glomerular separation [1]: 1.28 ± 0.36
- glomerular width [2]: 1.01 ± 0.015
- fraction of imaged embryos annotated as normal kidney [3]: 0.75
- pronephric angle neck segment [4]: 0.992 ± 0.059

SMILES: CN1C(=O)CC(c2ccccc2)C1=O (stereo not given) [Phensuximide]
- glomerular separation [1]: 0.924 ± 0.43
- glomerular width [2]: 0.9434 ± 0.0058
- fraction of imaged embryos annotated as normal kidney [3]: 0.889
- pronephric angle neck segment [4]: 0.997 ± 0.013

SMILES: c1ccc(CC2=NCCN2)cc1 [Tolazoline hydrochloride]
- glomerular separation [1]: 0.955 ± 0.4
- glomerular width [2]: 1.03 ± 0.053
- fraction of imaged embryos annotated as normal kidney [3]: 0.667
- pronephric angle neck segment [4]: 0.949 ± 0.013
